Most compounds without a hit are left out; they make up all but 2% or so of the library.
ARNT TACC3 PPI – ARNT/TACC3 interaction disruption; Q9Y6A5; AlphaScreen His-ARNT PAS-B/GST-TACC3 binding, luminescence; TACC3 fragment carries E629A point mutation; inhibition, % at 9.99 µM; 0.66% of 390,000 active;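 active means mean inhibition of replicates at least 50% and at least half of replicates each reaching 50%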;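 further: 0% = complete ARNT plus TACC3 wells and 100% = ARNT alone without TACC3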
Neddyl block – inhibitors of human cullin neddylation. TR-FRET cullin neddylation, biochemical. inhibition, % at 25 µM. AID 651699. P61081+Q13564. 0.58% of 360,000 active; in the data active means inhibition above about 36%
sPLA2-III inh – Inhibits HGIII-sPLA2 liposome hydrolysis, primary screen; Q9NZ20; QFRET BODIPY PC-A2 liposome hydrolysis, fluorescence; inhibition, % at 12.2 µM; 0.56% of 370,000 active;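 active means inhibition above mean plus 3 SD of compounds lying within the high and low control bounds, cut at about 19% in these data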;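 further: 0% = median of test compound wells and 100% = no enzyme DMSO wells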
Target sequence (Q9NZ20 whole entry, looked up): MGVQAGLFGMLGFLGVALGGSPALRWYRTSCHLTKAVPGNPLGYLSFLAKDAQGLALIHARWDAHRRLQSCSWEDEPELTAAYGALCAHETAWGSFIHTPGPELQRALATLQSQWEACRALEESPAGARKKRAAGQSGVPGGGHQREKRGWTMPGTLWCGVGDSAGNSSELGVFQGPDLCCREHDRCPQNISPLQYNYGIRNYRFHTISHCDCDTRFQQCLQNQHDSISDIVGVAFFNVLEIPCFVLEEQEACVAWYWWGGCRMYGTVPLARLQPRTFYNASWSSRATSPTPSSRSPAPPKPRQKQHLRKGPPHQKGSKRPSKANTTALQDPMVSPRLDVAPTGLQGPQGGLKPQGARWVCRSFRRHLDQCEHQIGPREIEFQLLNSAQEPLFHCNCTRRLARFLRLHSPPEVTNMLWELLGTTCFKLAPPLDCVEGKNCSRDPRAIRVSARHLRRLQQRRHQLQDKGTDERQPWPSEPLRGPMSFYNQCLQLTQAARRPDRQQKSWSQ
NadD block – inhibitors of Staphylococcus aureus NadD | inhibition, % at 20 µM | purified NadD enzyme, colorimetric absorbance read-out | 0.78% of 360,000 active | AID 602399; in the data active means inhibition above about 26%
DAGLB inhibitor – blocks human DAGLB lipase activity | inhibition, % at 5.17 µM | AID 504411 | 0.059% of 340,000 active | HEK293T DAGLB membrane lysate, EnzChek fluorogenic substrate; in the data active means inhibition above about 34%;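 further: 0% = enzyme with vehicle and 100% = wells lacking enzyme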
NadD conf – NadD (S. aureus) inhibition, single concentration confirmation; AID 624309; 13% of 2,000 active; purified S. aureus NadD, colorimetric enzyme assay; inhibition, % at 20 µM; shares compounds with NadD block; in the data active means inhibition mostly above about 42%, no sharp cut-off; inactive means mostly below about 42%
Active calls of the source: *; nt = no result given.

SMILES	ARNT TACC3 PPI	Neddyl block	sPLA2-III inh	NadD block	DAGLB inhibitor	NadD conf
CC1CCCCC1NC(=O)c1cc2c(=O)n3ccccc3nc2n1C (configuration not stated)	-24	nt	9	1	-2	nt
COc1ccc(/C=N/NC(=O)CCSc2nc3ccccc3s2)cc1OC	1	-30	-8	-1	2	nt
O=C(CN1CCOCC1)NCC[C@@H]1CC[C@H](NC(=O)c2ccc3c(c2)OCO3)[C@@H](CO)O1	2	nt	nt	nt	nt	nt
O=C(CCCCn1c(=S)[nH]c2ccsc2c1=O)NCc1ccc2c(c1)OCO2	9	-84	7	30*	3	35
COc1cn(-c2ccccc2)nc1C(=O)Nc1ccc(C)cc1	nt	28	-7	-10	-2	nt
Cc1ccccc1-c1cnc2c(c1)C(=O)N([C@H](C)CO)C[C@@H](C)[C@@H](CN(C)C(=O)c1ccncc1)O2	4	nt	nt	nt	nt	nt
C[C@H]1CN([C@@H](C)CO)S(=O)(=O)c2ccc(C#CC3(O)CCCC3)cc2O[C@@H]1CN(C)C(=O)Cc1ccncc1	8	nt	nt	nt	nt	nt
N#CC1=C2SCN(Cc3ccco3)CN2C(=O)CC1c1cccc2ccccc12 (configuration not stated)	0	-10	-9	31*	5	9
CCNC(=O)CN1c2cccc3cccc(c23)S1(=O)=O	nt	36	-5	4	-7	nt
COc1ccc(NC(=O)N(C)C[C@H]2Oc3ccc(NC(=O)c4ccncc4)cc3C(=O)N([C@H](C)CO)C[C@@H]2C)cc1	9	-19	6	40*	-2	41*
Cc1ccc(Cn2c(C(C)Nc3nc(-c4ccc(F)cc4)cs3)nc3cc(Cl)c(Cl)cc32)cc1 (configuration not stated)	23	-7	-14	50*	-4	10
C[C@@H]1CCCCO[C@H](CN(C)C(=O)Nc2ccc(F)cc2)[C@@H](C)CN([C@H](C)CO)C(=O)c2cc(NS(=O)(=O)c3cn(C)cn3)ccc2O1	-4	nt	nt	nt	nt	nt
CCOc1ccc(C2SCC(=O)N2c2c(C)n(C)n(-c3ccccc3)c2=O)cc1 (configuration not stated)	-4	4	4	5	1	nt
COc1ccc(F)cc1-c1cc(C(=O)Nc2ccc(NC(C)=O)cc2)[nH]n1	nt	6	-2	-5	nt	nt
CC(C)C[C@@H](CN1CCCC1CN1C(=S)NC[C@@H]1Cc1ccc(O)cc1)N1C[C@H](Cc2ccc(O)cc2)N(CC2CCCCC2)C1=S (some centres not stated)	7	-14	-18	54*	2	30
Cc1[nH]c2ccccc2c1/C=C/c1nc2ccccc2c(=O)n1-c1ccc([N+](=O)[O-])cc1	1	4	0	34*	0	7
O=C(Nc1ccc(S(=O)(=O)Nc2nccs2)cc1)/C(=C/c1ccccc1Cl)NC(=O)c1ccccc1	nt	16	-21	39*	4	56*
CC(=O)c1ccc(N2CCN(C(=O)CCCn3c(=S)[nH]c4cc5c(cc4c3=O)OCO5)CC2)cc1	2	-207	4	46*	3	15
CCOC(=O)c1c(-c2ccc(-c3ccccc3)cc2)csc1NC(=O)C1C2CCC(O2)C1C(=O)O (configuration not stated)	-3	-85	-53	38*	12	57*
Oc1ccc(C[C@H]2CN([C@@H](Cc3ccccc3)CN3CCCC3CN3C(=S)NC[C@@H]3Cc3ccccc3)C(=S)N2CC2CCCCC2)cc1 (some centres not stated)	nt	-14	-8	43*	nt	4
COc1ccc(C2(SCC(N)C(=O)O)c3ccccc3-c3ccccc32)cc1 (configuration not stated)	-6	1	13	36*	-9	30
C[C@@H](O)C#Cc1cnc2c(c1)C(=O)N([C@@H](C)CO)C[C@H](C)[C@@H](CN(C)C(=O)Nc1ccc(F)cc1)O2	0	nt	nt	nt	nt	nt
O=C(NCc1ccc(/C=N\NC(=O)C(=O)Nc2ccccc2Br)o1)C(=O)Nc1ccccc1	-3	8	-9	36*	3	8
Cc1noc(C)c1NC(=O)N(C)C[C@@H]1OCCCC[C@@H](C)Oc2ccc(NS(=O)(=O)c3cccs3)cc2C(=O)N([C@H](C)CO)C[C@H]1C	8	nt	nt	nt	nt	nt
N/C(=N\c1nc(CSc2ccc(Cl)cc2)cc(=O)[nH]1)Nc1cccc2ccccc12	-20	-9	-3	27*	1	1
Cc1ccc(C2NC(=S)NC3=C2C(=O)CCC3)cc1 (configuration not stated)	1	0	8	-3	-2	nt
CO[C@@H]1CN(C)C(=O)c2ccc(NS(=O)(=O)c3ccc(Cl)cc3)cc2OC[C@@H](C)NC[C@@H]1C	-3	nt	nt	nt	nt	nt
CC1(C)Cc2c(C#N)c(N3CCN(C(=O)c4ccccc4)CC3)nc(-c3ccco3)c2CS1	0	22	-2	43*	7	22
